From PubChem
B2AR ag: activates human beta-2 adrenergic receptor causing internalization. P07550. response, % (no concentration beside the values). Am2.2-beta2AR cells, FAP receptor internalization, flow cytometry. actives 0.43% (n = 340,000);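 active = response above a set limit, near 3 SD of response in nonfluorescent compounds, cut at about 42% in these data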
Target sequence (P07550 whole entry, looked up): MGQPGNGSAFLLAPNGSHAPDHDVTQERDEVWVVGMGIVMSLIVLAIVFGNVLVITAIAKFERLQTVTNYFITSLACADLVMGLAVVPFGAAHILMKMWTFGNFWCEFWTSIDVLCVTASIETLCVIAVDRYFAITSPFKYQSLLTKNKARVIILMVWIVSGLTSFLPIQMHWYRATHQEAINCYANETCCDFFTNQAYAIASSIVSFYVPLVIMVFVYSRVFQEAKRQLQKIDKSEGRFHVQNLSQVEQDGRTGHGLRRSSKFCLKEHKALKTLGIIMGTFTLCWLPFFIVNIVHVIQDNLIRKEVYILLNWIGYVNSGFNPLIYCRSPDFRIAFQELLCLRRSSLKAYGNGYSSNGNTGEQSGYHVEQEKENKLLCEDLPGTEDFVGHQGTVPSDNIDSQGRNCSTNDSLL
NadD block: NadD (S. aureus) enzyme inhibition | purified NadD enzyme, colorimetric absorbance read-out | inhibition, % at 20 µM | actives 0.78% (n = 360,000) | AID 602399; in the data active = inhibition above about 26%
GRK2 aptamer HTS: human GRK2 inhibition via aptamer displacement; P25098; bead flow cytometry, FAM-aptamer displacement from GRK2; inhibition of aptamer binding, % at 10 µM; actives 0.59% (n = 330,000); AID 488847;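 active = inhibition of aptamer binding above 40%, roughly 3 SD of noise, on plates passing a quality check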;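 also: median bead fluorescence of bound FAM aptamer so fluorescent compounds give negative values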
PP1 counter: PP1-alpha (human) inhibition in PP5 counter-screen. P62136. purified PP1alpha, OMFP fluorescence. inhibition, % at 6.7 µM. actives 0.9% (n = 320,000);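 active = inhibition above the mean inhibition of all tested compounds plus 3 SD, computed separately for each screening campaign, cut at about 15% in these data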
Exocytosis inh: blocks lytic granule exocytosis | actives 0.66% (n = 360,000) | TALL-104 LAMP-1 surface exposure, flow cytometry; cells stimulated with thapsigargin and PMA | AID 651702 | inhibition, % at 10 µM;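 active = inhibition above about 55%, limit read from the data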
Each line names hits and unclear results; the compound was inactive in the other large screens. An excerpt weighted towards active compounds, which were near 2.9% of everything screened.

COc1ccccc1S(=O)(=O)N(C)C[C@@H]1OCc2cnnn2CCCC(=O)N([C@H](C)CO)C[C@H]1C	none (no result: B2AR ag, GRK2 aptamer HTS, PP1 counter)
Cc1ccc(NC(=O)C2=C(c3ccccc3)S(=O)(=O)CCS2(=O)=O)cc1	B2AR ag 53
CCOC(=O)CCCN1CC(O)=C(c2nc(-c3ccc(Cl)cc3)cs2)C1=N	PP1 counter 17
COc1ccc(C2N(c3ccccc3)CCN2c2ccccc2)cc1O	none
CN(CC(=O)Nc1ccc(Cl)c(C(F)(F)F)c1)C(=O)Cc1ccsc1	none
O=C(CSc1nc2nn(-c3ccccc3)c(=O)c-2c2n1CCCCC2)Nc1ccc(F)c(F)c1	NadD block 39 (no result: PP1 counter)
COc1ccc(-c2c(NC(C)=O)n(C)c3ccccc3c2=O)cc1	none
CCOC(=O)C1(CCOc2ccccc2)CCN(Cc2ccc(OCCO)cc2)CC1	none (no result: GRK2 aptamer HTS)
COc1ccc(Nc2nc(-c3ccccc3)nc3ccccc23)c(OC)c1	none
COc1ccc([N+](=O)[O-])cc1N1C(=O)c2cccnc2C1=O	none
Fc1cccc(NCCc2c[nH]c3ccccc23)n1	none
COc1cccc(C(=O)Nc2cccc(OC(C)=O)c2)c1	none
Cc1ccsc1/C=C1\Oc2cc(OCC(=O)c3ccccc3)ccc2C1=O	PP1 counter 16
Cc1cccc(/C=C/C(=O)c2cc(Br)ccc(=O)c2O)c1	PP1 counter 18
COc1cccc(C2CC(c3cccs3)=NN2C(=O)CSc2nc3c(cnn3-c3ccc(F)cc3)c(=O)[nH]2)c1OC (configuration not stated)	NadD block 39
CC(C)(C)OC(=O)NCCCC[C@H](NC(=O)c1[nH]cnc1C(=O)Nc1ccc(CNC(=O)OC(C)(C)C)cc1)C(=O)OC(C)(C)C	PP1 counter 17 (no result: B2AR ag, NadD block, Exocytosis inh)
O=C(CCN1C(=O)/C(=C/c2ccccc2Cl)SC1=S)Nc1cccnc1	PP1 counter 15
COc1ccc(OCc2cc(C(=O)O)c(C)o2)cc1	GRK2 aptamer HTS 64 (no result: B2AR ag, NadD block, Exocytosis inh)
COc1ccc(C(=O)Nc2ccccc2C(=O)NCc2ccco2)cc1OC	none
O=C(CSc1nc2nn(-c3ccccc3)c(=O)c-2c2n1CCCCC2)c1ccc(O)c(O)c1	NadD block 57
Clc1cccc(-c2ccc(C3Nc4cccc5cccc(c45)N3)o2)c1	NadD block 52 (no result: PP1 counter)
N#Cc1ccc(NC(=O)COC(=O)c2cccnc2Cl)cc1	none (no result: PP1 counter)
CCC(c1nc2ccccc2[nH]1)n1c(-c2ccc3ccccc3c2)nc2ccccc21 (configuration not stated)	none (no result: B2AR ag, NadD block, GRK2 aptamer HTS, PP1 counter)
CCOC(=O)/C(C#N)=C/c1cc(C)n(-c2ccc(C)cc2)c1C	Exocytosis inh 86
CN(C)c1ccc([C@@H]2[C@@H]([N+](=O)[O-])[C@H]3C=Cc4ccccc4N3[C@H]2C(=O)c2ccc(Cl)cc2)cc1	PP1 counter 16
COc1cccc2c1C(=O)c1c(O)c3c(c(O)c1C2=O)C[C@@](O)(C(=O)CO)C[C@@H]3O[C@H]1C[C@H](N)[C@@H](O)[C@H](C)O1	NadD block 57
COc1cccc2c1C(=O)c1c(O)c3c(c(O)c1C2=O)CC(O)(C(=O)CO)CC3OC1CC(N(C)C)C(O)C(C)O1 (configuration not stated)	NadD block 33 (no result: GRK2 aptamer HTS, PP1 counter)
CN1CCN(c2nc3c(c(=O)n(C)c(=O)n3C)n2Cc2ccccc2F)CC1	none
O[C@@H]1CN(Cc2cccs2)[C@@H](c2ccc(Cl)cc2)C[C@H]1n1cc(C2CC2)nn1	none (no result: B2AR ag, GRK2 aptamer HTS, PP1 counter)
Cc1nn(-c2ccccc2)c(Cl)c1/C=N/Nc1nc2ccccc2n1C	Exocytosis inh 90
O=C(Nc1ccc(Cl)cn1)c1cccc2ccccc12	none (no result: GRK2 aptamer HTS)
O=C(Nc1ccc(-c2nc3ccccc3s2)cc1)C1=COCCO1	GRK2 aptamer HTS 48
COc1ccc(OC)c(C(C[N+](=O)[O-])c2c(C)cc3ccccn23)c1 (configuration not stated)	Exocytosis inh 75
COc1cccc(C(=O)Oc2cc3c4c(c2)C(C)=CC(C)(C)N4C(=O)C3=O)c1	PP1 counter 17
O=C1NN(c2ccccc2)C(=O)/C1=C\c1cccn1-c1ccc(Cl)c([N+](=O)[O-])c1	NadD block 42
O=C(CCl)N=c1sccn1Cc1ccc(Cl)cc1Cl	B2AR ag 67
CN(C)CCCC(=O)c1ccc2c(c1)OCO2	none
Cn1ncc2c(O/N=C(\N)c3ccc(C(C)(C)C)cc3)ncnc21	B2AR ag 49
CC(C)(C)OC(=O)NCCCC[C@H](NC(=O)c1[nH]cnc1C(=O)N[C@@H](Cc1ccccc1)C(=O)OC(C)(C)C)C(=O)OC(C)(C)C	PP1 counter 15
O=C(CCl)N=c1sccn1Cc1cccc2ccccc12	B2AR ag 50 (no result: GRK2 aptamer HTS, PP1 counter)
O=C(Nc1ccc2c(c1)OCCO2)c1cccc(Cl)c1	none
N#CC(C#N)=C1C=CC=CN1/C(=C\c1ccco1)C(=O)c1ccc(Br)cc1	B2AR ag 75, Exocytosis inh 86
CCN(CC)C(=O)CSc1nc(-c2cccs2)cc(-c2cccs2)c1C#N	PP1 counter 16
CCc1ccc(Cc2cnc(NC(=O)C3=NCCN3)s2)cc1	PP1 counter 17
O=C(O)C1C2C=CC(O2)C1C(=O)Nc1ccc(S(=O)(=O)Nc2ccccc2)cc1 (configuration not stated)	Exocytosis inh 102
Cc1cc(Br)ccc1NC(=O)c1sc2ncnc(N3CCN(c4ccccn4)CC3)c2c1C	NadD block 30
CCSc1ccccc1C(=O)NCCCn1ccnc1	none
CCCCCCCN(c1ccccc1)[C@@H]1C[C@H]2CCCC(=O)N3CC[C@@H](C1)[C@@H]23	B2AR ag 91 (no result: GRK2 aptamer HTS, PP1 counter)
N#CC(C#N)=C1C=CC=CN1/C(=C\c1ccco1)C(=O)c1ccccc1	B2AR ag 60
COc1ccc(C(=O)/C(=C\c2ccco2)N2C=CC=CC2=C(C#N)C#N)cc1	B2AR ag 60, Exocytosis inh 65
CSc1nsc2nc(=O)c(/C=C3\C(C)=Nc4ccc(C)cc43)c(N)n12	Exocytosis inh 78
O=C(Nc1nc2cc3c(cc2s1)OCCO3)c1ccco1	none
CCN(CC)S(=O)(=O)c1ccc(F)cc1	none
CS(=O)(=O)c1ccc(-c2cnc3c(NC=O)cc(-c4ccsc4)cn23)cc1	none (no result: B2AR ag, GRK2 aptamer HTS, PP1 counter)
Fc1ccc2c(c1)C(c1ccc(N3CCOCC3)cc1)=NNC(c1cccs1)=N2	none
CCc1cc(SC#N)cc(C)c1NC(=O)CCl	B2AR ag 47
CC1=NNC(=O)/C1=C\c1cn(-c2ccccc2)nc1-c1ccccc1	B2AR ag 82
Cc1ccccc1S(=O)(=O)N(C)C[C@@H]1OCc2cn(nn2)CCCC(=O)N([C@H](C)CO)C[C@H]1C	none (no result: B2AR ag, GRK2 aptamer HTS, PP1 counter)
O=C(CCCN1C(=O)/C(=C/c2ccccc2Cl)SC1=S)Nc1cccnc1	PP1 counter 17
